# Values without a mark were called inactive. Inconclusive results are not listed. Entries that show only a call come without a potency. Activity calls are given as the source filed them. Unless noted, the call rests on the fitted dose curve; in most records, active means well fitted curve in the direction sought with a large enough effect; inconclusive means small, poorly fitted or top-dose-only effect, or another doubt; inactive means no such curve, though single readings can be large; an effect the other way counts as inactive or inconclusive.
# Tests used:
# [1] = NCATS anti-infectives library activity on the primary C. elegans qHTS viability assay (AID 1745855; calls by dose curve)
# How it was run: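 Titration-based screen in worms: eggs hatched overnight in M9, L1 larvae fed TOP10 capsules in S medium with compound, incubated 21 °C for 7 days; fluorescent objects gated by size and intensity at days 0, 3 and 7.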
# [2] = target: Nuclear receptor subfamily 1 group I member 3 (Homo sapiens) (UniProt Q14994); experiment: Primary qHTS for antagonist of constitutive androstane receptor (CAR) against the NCATS DSHEA and TCM libraries (AID 1794836); further: series mostly up to about 40 µM
# Sequence of Nuclear receptor subfamily 1 group I member 3 (Homo sapiens) (Q14994 whole entry, looked up): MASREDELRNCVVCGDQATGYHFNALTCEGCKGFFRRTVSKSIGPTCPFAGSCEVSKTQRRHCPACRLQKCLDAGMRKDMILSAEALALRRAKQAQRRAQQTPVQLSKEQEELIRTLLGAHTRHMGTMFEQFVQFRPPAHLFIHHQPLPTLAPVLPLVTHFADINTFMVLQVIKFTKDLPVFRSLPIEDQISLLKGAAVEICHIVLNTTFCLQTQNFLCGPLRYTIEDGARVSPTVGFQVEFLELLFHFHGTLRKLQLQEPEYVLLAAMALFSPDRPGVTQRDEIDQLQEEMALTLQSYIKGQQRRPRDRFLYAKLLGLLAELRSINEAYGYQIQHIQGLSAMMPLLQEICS
# How it was run: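 HepG2 cells stably carrying hCAR and a CYP2B6 luciferase reporter (2,500 cells/well) attached for 5 h, then received compounds with 48 uM CITCO for 24 h at 37C. ONE-Glo luminescence read antagonism; CellTiter-Fluor (405/540 nm) gave viability.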
# [3] = KB-8-5-11 P-gp reporter qHTS against the NCATS DSHEA and TCM libraries (AID 1919977)
# How it was run: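 P-gp-overexpressing KB-8-5-11 cells (500/well) were plated in colchicine-free DMEM with 10% FBS, attached ~4 h, then exposed to substance titrations for ~72 h at 37C. Viability was read by CellTiter-Glo luminescence.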
# [4] = target: Peroxisome proliferator-activated receptor delta (Homo sapiens) (UniProt Q03181); experiment: qHTS assay for small molecule agonists of peroxisome proliferator-activated receptor delta signaling (AID 588534; calls by dose curve)
# Sequence of Peroxisome proliferator-activated receptor delta (Homo sapiens) (Q03181 whole entry, looked up): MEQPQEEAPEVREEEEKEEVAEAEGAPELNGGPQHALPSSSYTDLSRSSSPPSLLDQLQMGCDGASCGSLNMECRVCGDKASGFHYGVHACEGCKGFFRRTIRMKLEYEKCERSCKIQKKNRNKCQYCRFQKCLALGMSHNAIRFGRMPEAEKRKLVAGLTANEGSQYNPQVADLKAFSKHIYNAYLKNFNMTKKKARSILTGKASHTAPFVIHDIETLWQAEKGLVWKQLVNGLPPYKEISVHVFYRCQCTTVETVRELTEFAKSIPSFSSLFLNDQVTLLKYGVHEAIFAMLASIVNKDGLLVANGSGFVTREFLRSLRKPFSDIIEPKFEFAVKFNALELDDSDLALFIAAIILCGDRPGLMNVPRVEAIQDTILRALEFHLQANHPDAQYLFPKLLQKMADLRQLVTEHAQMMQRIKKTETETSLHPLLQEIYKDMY
# How it was run: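 Titration series tested in agonist mode on beta-lactamase reporter cells; 18 hrs at 37 C after a 5 hr pre-incubation. Readout: CCF4 fluorescence, 2 hrs RT. Hill equation gives EC50 and maximal response.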
# [5] = target: Cytochrome P450 1A2 (Homo sapiens) (UniProt P05177); experiment: p450-cyp1a2 (AID 410; calls by dose curve; further: potency means the concentration at half of the fitted maximal effect)
# Sequence of Cytochrome P450 1A2 (Homo sapiens) (P05177 whole entry, looked up): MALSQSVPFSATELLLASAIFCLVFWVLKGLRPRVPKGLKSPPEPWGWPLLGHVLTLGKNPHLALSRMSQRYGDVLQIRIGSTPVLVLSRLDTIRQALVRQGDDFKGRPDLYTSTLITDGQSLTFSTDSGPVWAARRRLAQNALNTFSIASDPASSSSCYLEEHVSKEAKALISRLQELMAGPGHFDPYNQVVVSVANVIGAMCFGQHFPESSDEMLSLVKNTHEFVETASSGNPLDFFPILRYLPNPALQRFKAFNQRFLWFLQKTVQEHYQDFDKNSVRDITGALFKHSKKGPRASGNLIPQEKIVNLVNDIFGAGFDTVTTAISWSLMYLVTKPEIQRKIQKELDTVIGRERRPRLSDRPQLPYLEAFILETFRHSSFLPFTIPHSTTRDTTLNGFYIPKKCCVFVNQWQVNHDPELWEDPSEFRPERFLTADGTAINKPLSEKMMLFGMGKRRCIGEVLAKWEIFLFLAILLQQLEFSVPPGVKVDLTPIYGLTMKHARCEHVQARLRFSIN
# How it was run: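 20nM CYP1A2, 100uM Luciferin-ME (=Km), 100mM KPO4; cpd 10 min RT; +NADPH regen, 60 min RT; stop/detect 20 min; luminescence. Normalized to furafylline 57 uM = full inhibition.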
# [6] = target: Glucocorticoid receptor (Homo sapiens) (UniProt P04150); experiment: GR-GFP Redistribution (AID 450;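 active means compounds whose dose series gives a full or clear partial fitted curve of increased nuclear translocation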; further: potency means the concentration at half of the fitted maximal effect); conditions: U2OS GR-GFP nuclear translocation, laser cytometry, 2 h
# Sequence of Glucocorticoid receptor (Homo sapiens) (P04150 whole entry, looked up, the tested form may be a part): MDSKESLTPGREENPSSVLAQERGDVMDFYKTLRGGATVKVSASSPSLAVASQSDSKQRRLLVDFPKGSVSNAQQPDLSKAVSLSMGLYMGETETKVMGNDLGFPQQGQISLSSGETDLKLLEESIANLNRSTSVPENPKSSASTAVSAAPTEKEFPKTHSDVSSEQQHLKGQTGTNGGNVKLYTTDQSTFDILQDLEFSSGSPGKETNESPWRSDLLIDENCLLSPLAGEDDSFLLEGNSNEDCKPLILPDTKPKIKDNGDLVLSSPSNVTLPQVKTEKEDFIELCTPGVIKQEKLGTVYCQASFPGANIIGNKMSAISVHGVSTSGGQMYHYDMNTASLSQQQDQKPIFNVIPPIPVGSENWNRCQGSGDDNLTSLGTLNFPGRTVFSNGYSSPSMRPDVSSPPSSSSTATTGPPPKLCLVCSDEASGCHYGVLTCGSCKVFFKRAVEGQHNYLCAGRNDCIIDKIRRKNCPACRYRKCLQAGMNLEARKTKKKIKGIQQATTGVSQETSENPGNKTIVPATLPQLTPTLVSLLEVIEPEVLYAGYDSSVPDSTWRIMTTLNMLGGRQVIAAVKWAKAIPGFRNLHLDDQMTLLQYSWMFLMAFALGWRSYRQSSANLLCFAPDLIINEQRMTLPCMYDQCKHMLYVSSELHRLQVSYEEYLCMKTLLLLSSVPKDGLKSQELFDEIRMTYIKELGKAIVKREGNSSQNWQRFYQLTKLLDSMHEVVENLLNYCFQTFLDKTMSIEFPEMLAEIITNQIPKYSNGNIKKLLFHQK
# [7] = target: Glucocorticoid receptor (Homo sapiens) (UniProt P04150); experiment: GR-EFC Redistribution (AID 451; calls by dose curve; further: potency means the concentration at half of the fitted maximal effect); conditions: CHO-K1 GR-EFC translocation, beta-gal luminescence, 2 h
# How it was run: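 CHO-K1 cells stably expressing nuclear-localized β-gal enzyme acceptor and GR fused C-terminally to the enzyme donor fragment; ligand-driven nuclear translocation restores β-gal by complementation. Compounds titrated up to 46 uM final, 2 h at 37 °C; luminescence read.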
# [8] = target: Cytochrome P450 3A4 (Homo sapiens) (UniProt P08684); experiment: qHTS Assay for Activators of Cytochrome P450 3A4 (AID 885); further: nearly all actives have a fitted effect of over 65% in size
# Sequence of Cytochrome P450 3A4 (Homo sapiens) (P08684 whole entry, looked up): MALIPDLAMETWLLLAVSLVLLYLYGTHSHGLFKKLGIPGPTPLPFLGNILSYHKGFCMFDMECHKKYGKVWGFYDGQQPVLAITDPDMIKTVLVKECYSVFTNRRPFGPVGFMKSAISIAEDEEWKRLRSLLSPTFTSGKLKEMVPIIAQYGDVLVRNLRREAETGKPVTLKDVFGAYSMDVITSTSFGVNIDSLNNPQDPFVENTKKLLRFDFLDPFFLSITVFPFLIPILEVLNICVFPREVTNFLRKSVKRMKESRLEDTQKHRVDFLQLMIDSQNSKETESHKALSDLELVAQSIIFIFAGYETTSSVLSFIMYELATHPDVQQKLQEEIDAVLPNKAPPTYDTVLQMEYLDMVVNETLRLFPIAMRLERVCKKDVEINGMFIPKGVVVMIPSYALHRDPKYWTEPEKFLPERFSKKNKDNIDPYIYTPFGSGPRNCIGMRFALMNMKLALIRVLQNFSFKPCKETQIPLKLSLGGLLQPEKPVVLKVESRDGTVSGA
# How it was run: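 CYP3A4 activity: Luciferin-PPXE O-dealkylation, 25uM substrate, 200mM KPO4, RT throughout. Read-out is luciferase luminescence; higher values reflect activation.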
# [9] = target: Cytochrome P450 2D6 (Homo sapiens) (UniProt P10635); experiment: qHTS Assay for Inhibitors and Substrates of Cytochrome P450 2D6 (AID 891); further: potency means the concentration at half of the fitted maximal effect; nearly all actives have a fitted effect of over 60% in size
# Sequence of Cytochrome P450 2D6 (Homo sapiens) (P10635 whole entry, looked up): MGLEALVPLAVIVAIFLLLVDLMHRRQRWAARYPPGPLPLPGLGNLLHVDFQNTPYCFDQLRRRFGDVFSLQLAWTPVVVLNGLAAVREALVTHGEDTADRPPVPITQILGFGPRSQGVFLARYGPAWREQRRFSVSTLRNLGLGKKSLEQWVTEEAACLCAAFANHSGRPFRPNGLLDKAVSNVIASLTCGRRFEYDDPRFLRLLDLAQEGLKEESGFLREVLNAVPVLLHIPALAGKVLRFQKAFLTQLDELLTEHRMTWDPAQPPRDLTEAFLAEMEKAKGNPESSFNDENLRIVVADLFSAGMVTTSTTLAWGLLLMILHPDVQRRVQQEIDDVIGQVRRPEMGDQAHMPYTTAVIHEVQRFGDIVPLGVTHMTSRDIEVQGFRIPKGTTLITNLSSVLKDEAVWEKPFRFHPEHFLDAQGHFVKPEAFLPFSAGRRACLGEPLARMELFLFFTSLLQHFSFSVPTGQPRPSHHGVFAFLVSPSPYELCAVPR
# How it was run: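 Luminescent read-out of luciferin formed by 5 nM human CYP2D6 demethylating 30 uM Luciferin-ME EGE (Km level) over 60 min at room temperature after NADPH regeneration addition. Data normalized to full inhibition by 1.43 uM quinidine.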
# [10] = target: DNA dC->dU-editing enzyme APOBEC-3G (Homo sapiens) (UniProt Q9HC16); experiment: qHTS for inhibitors of Vif-A3G interactions: Validation (AID 588379)
# Sequence of DNA dC->dU-editing enzyme APOBEC-3G (Homo sapiens) (Q9HC16 whole entry, looked up): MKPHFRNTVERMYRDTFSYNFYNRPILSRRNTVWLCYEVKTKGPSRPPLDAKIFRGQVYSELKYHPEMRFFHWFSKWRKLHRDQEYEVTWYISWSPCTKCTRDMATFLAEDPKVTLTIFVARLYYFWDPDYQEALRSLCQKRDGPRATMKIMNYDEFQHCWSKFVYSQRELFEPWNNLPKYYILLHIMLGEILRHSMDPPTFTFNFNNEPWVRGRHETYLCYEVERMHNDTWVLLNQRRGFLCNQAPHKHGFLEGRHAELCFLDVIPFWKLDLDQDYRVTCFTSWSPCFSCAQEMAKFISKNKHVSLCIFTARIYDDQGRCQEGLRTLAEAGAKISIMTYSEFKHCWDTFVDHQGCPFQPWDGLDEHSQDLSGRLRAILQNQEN
# How it was run: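 Yellow fluorescence (Ex 488, Em 500-530) of Vif-coexpressing HeLa A3G-eYFP cells, scanned by Acumen cytometer, reports blocked A3G degradation. Cells plated at 700/well overnight at 37 deg C before compound addition, then a further overnight compound incubation at 37 deg C.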
# [11] = Viability counterscreen for antagonist of constitutive androstane receptor (CAR) against the NCATS DSHEA and TCM libraries (AID 1794837);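 further: compound exposure lasted 24 h before viability reading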
# How it was run: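 HepG2-CYP2B6-hCAR cells (2,500/well) were allowed to attach for 5 h, then exposed to compounds with 48 uM CITCO for 24 h at 37C. Viability was read by CellTiter-Fluor fluorescence after 1 h.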
# [12] = Viability counterscreen for agonist of constitutive androstane receptor (CAR) against the NCATS DSHEA and TCM libraries (AID 1794838);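 further: HepG2 cells with CYP2B6 reporter and hCAR plus 0.75 µM PK11195 antagonist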
# How it was run: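 HepG2-CYP2B6-hCAR cells (2,500/well) attached 5 h, then got compounds plus 0.75 uM PK11195 final. After 24 h at 37C, viability read by CellTiter-Fluor fluorescence (Ex/Em 405/540 nm).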
# [13] = HepG2 viability counterscreen (readout 2: ATP content) against the NCATS DSHEA and TCM libraries (AID 1794840);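 further: HepG2 cells exposed to substances for about 24 h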
# How it was run: (§1)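 HepG2 cells (1,000 cells/well) attached ~4 h, then treated ~24 h at 37C with substances. Protease activity read by GF-AFC (25 uM final, 30 min, Ex/Em 380/510 nm); ATP content then by CellTiter-Glo luminescence.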
# [14] = HepG2 viability counterscreen (readout 1: protease activity) against the NCATS DSHEA and TCM libraries (AID 1794841);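 further: cells exposed to compounds for about 24 h before the protease read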
# How it was run: as §1
# [15] = target: Cytochrome P450 2D6 (Homo sapiens) (UniProt P10635); experiment: qHTS for inhibitors of CYP2D6 against the NCATS DSHEA and TCM libraries (AID 1919972); further: potency means the concentration at half of the fitted maximal effect
# How it was run: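 qHTS, concentration–response format with most substances from 19.5 nM. CYP2D6 + pro-luciferin substrate, 15 min with compound, then 1x NADPH regen, 30–45 min RT dark. Glo detection 30 min, luminescence. Quinidine control.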
# [16] = target: Cytochrome P450 2C19 (Homo sapiens) (UniProt P33261); experiment: qHTS for inhibitors of CYP2C19 against the NCATS DSHEA and TCM libraries (AID 1919974)
# Sequence of Cytochrome P450 2C19 (Homo sapiens) (P33261 whole entry, looked up): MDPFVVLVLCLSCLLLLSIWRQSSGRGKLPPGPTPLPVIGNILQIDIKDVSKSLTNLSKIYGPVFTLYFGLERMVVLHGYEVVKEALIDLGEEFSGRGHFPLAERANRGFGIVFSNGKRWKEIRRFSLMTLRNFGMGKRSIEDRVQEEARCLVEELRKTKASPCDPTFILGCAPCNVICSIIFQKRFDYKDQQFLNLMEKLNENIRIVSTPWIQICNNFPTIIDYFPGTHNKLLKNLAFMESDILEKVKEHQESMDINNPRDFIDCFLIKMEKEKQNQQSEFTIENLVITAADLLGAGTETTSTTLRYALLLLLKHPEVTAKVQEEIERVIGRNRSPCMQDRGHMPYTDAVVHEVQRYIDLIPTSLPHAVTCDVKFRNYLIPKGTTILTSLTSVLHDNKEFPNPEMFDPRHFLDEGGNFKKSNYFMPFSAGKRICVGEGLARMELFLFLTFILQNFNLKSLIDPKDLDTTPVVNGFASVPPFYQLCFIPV
# How it was run: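 Substances were tested against enzyme with a pro-luciferin substrate; minus-enzyme wells served as background. After NADPH-initiated oxidation (30-45 min, RT), light was generated with P450-Glo reagent.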
# [17] = KB-3-1 P-gp reporter qHTS against the NCATS DSHEA and TCM libraries (AID 1919975)
# How it was run: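 Parental KB-3-1 human cervical adenocarcinoma cells (500 cells/well, DMEM + 10% FBS) were treated with substances for ~72 h at 37C; viability was read by CellTiter-Glo luminescence.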
# [18] = qHTS Counterscreen for compound interference against the NCATS DSHEA and TCM libraries (AID 1919978); conditions: firefly luciferase detection reagent interference, luminescence
# How it was run: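 D-luciferin (1 uM final) or 100 mM potassium phosphate buffer alone was preincubated 15 min at RT with compounds (19.5 nM to 39.8 uM final). Luciferin detection reagent was then added and luminescence read after 30 min at RT.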
# [19] = Dual reporter qHTS for agonist of Pregnane X Receptor (hPXR) against the NCATS DSHEA and TCM libraries: Fluorescence readout (AID 1920058)
# How it was run: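 Fluorescence read-out for cell viability: CellTiter-Fluor, 1 h at 37 °C, Ex/Em 405/540 nm. This followed ~24 h treatment of hPXR-Luc HepG2 cells with substances in agonist mode.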
# [20] = target: Nuclear receptor subfamily 1 group I member 2 (Homo sapiens) (UniProt O75469); experiment: Dual reporter qHTS for agonist of Pregnane X Receptor (hPXR) against the NCATS DSHEA and TCM libraries: Luminescence readout (AID 1920059)
# Sequence of Nuclear receptor subfamily 1 group I member 2 (Homo sapiens) (O75469 whole entry, looked up): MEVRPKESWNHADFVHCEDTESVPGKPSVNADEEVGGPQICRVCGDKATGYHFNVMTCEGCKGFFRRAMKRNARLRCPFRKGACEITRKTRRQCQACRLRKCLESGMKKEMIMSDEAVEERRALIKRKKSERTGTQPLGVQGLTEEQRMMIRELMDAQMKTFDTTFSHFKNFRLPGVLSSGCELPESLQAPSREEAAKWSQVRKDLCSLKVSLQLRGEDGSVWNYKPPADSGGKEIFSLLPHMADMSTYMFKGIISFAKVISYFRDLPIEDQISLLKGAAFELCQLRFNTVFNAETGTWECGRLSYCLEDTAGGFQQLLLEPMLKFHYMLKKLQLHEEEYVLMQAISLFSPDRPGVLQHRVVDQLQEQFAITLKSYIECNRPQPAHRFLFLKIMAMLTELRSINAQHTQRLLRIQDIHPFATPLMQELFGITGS
# How it was run: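 hPXR-LucHepG2 cells in phenol red-free DMEM with 5% charcoal-stripped FBS, 2000 cells/well, attached 5 h, then exposed 24 h at 37C to compounds; rifampicin as positive agonist control (2.8 nM–92 uM). Luciferase luminescence read.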
# [21] = target: Nuclear receptor subfamily 1 group I member 2 (Homo sapiens) (UniProt O75469); experiment: Dual reporter qHTS for antagonist of Pregnane X Receptor (hPXR) against the NCATS DSHEA and TCM libraries: Luminescence Readout (AID 1920060);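 further: HepG2 cells carrying hPXR luciferase reporter stimulated with rifampicin at 2 µM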
# How it was run: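 Antagonist mode: rifampicin 2 uM final co-added with compounds to hPXR-LucHepG2 cells for 24 h at 37C. Viability by CellTiter-Fluor, Ex/Em 405/540 nm, 1 h; reporter by ONE-Glo luminescence.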
structure (smiles),measurement,setting,value
COC(=O)C[C@@](O)(CCC(C)(C)O)C(=O)O[C@@H]1C(OC)=C[C@]23CCCN2CCc2cc4c(cc2[C@@H]13)OCO4,Potency,[1],inactive
CC(C)=CCC[C@](C)(O[C@@H]1O[C@H](CO)[C@@H](O)[C@H](O)[C@H]1O)[C@H]1CC[C@]2(C)[C@@H]1[C@H](O)C[C@@H]1[C@@]3(C)CC[C@H](O)C(C)(C)[C@@H]3[C@@H](O[C@@H]3O[C@H](CO)[C@@H](O)[C@H](O)[C@H]3O)C[C@]12C,Potency,[2],inactive
same,Potency,[3],inactive
Oc1cc(O)c2c(c1)O[C@@H](c1cc(O)c(O)c(O)c1)[C@H](O)C2,Potency,[2],inactive
same,Potency,[3],inactive
Oc1cccc(O)c1O,outcome,[4],inactive
same,Potency,[2],inactive
same,Potency,[3],inactive
COc1cc2c(cc1O)C[C@H]1c3c(cc(OC)c(O)c3-2)CCN1C,Potency,[5],10 µM (active)
same,Potency,[6],> 46 µM
same,Potency,[7],> 46 µM
same,Potency,[8],inactive
same,Potency,[9],6.31 µM (active)
same,outcome,[10],inactive
same,Potency,[2],inactive
same,outcome,[11],inactive
same,outcome,[12],inactive
same,outcome,[13],inactive
same,outcome,[14],inactive
same,Potency,[15],5.01 µM (active)
same,Potency,[16],3.98 µM (active)
same,outcome,[17],inactive
same,Potency,[3],inactive
same,max response,[18],-3.09%
same,outcome,[19],inactive
same,Potency,[20],inactive
same,outcome,[21],inactive
